# Compounds with a hit are over-represented: about 6% of the library has one in this group of screens.
# Tau ThT inhib: blocks human tau fibril formation measured by thioflavin T. recombinant tau K18 P301L, heparin-induced fibrillization, ThT fluorescence. AID 1460. actives 2.1% (n = 270,000). P10636. Potency, µM (top dose mostly 57.4 µM), for inactives: at the highest dose activity, negative = inhibition, usual class: inhibitors; also: nearly all actives have a fitted effect of over 55% in size
# Target sequence (P10636 561-689 P618L limits assumed): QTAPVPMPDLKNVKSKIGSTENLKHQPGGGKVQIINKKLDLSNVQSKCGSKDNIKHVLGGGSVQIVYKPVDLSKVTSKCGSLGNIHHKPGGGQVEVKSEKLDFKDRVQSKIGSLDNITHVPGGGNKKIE
#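 Aggregation was driven by heparin (20 uM final) acting on recombinant tau […] bearing P301L in 100 mM sodium acetate pH 7; fibrils were detected with Thioflavin T.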
# Sfp inh: blocks B. subtilis Sfp PPTase activity. Q9F4F7. Biochemical Sfp PPTase activity, qHTS. Potency, µM, for the others: largest response in the series, negative = inhibition, most hits filed as inhibitors. actives 3.5% (n = 310,000). AID 1490;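 also: the enzyme is Sfp with the accession as filed and its product quenches rhodamine fluorescence; 0% = enzyme reaction without inhibitor and -100% = no enzyme wells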
#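 Fluorescence-quenching assay: 15 nM Sfp-PPTase preincubated 15 min at room temperature with compound, then 5 uM rhodamine-CoA and 12.5 uM BHQ-2-labelled YbbR peptide added. Fluorescence (ex 525/em 598 nm) read at start and after 30 min; difference gives rate.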
# Tau fluor cs: counter-screen for tau fibril formation inhibitors | tau K18 P301L Alexa594 fluorescence, heparin fibrillization | Potency, µM (highest dose often 57.7 µM), inactives show at the highest dose activity change, negative = decrease | actives 0.93% (n = 280,000); also: nearly all actives have a fitted effect of over 55% in size
#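 Human tau K18 P301L (15 uM unlabeled, 0.24 uM Alexa 594-labeled) in 100 mM sodium acetate pH 7 with 20 uM heparin, 6 hr at 37 C. ThT 30 uM added, 1 hr ambient; Alexa 594 FP and total fluorescence read at 555/632 nm.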
# PLK1 PBD block: inhibitors of human PLK1 polo-box domain binding | Potency, µM, without a hit: max response, negative = inhibition, hits mostly inhibitors | P53350 | Plk1 PBD binding of FITC phosphopeptide, fluorescence polarization | actives 2.8% (n = 360,000); also: series mostly up to about 57 µM; nearly all actives have a fitted effect of over 65% in size
# Tau FP inhib: blocks human tau fibril formation measured by polarization | K18 P301L tau heparin fibrillization, Alexa594 FP, 6 h | actives 0.39% (n = 280,000) | Potency, µM (series often up to 57.7 µM), for inactives: at the highest dose activity, negative = inhibition, hits mostly inhibitors; also: nearly all actives have a fitted effect of over 55% in size
#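 Read-out: fluorescence polarization of Alexa 594-labeled tau (0.24 uM), 555 nm excitation, 632 nm emission. Mixtures held 15 uM unlabeled K18 P301L, compound and 20 uM heparin, pH 7 acetate buffer, incubated 6 hr at 37 C.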
# VDR inhibitor: blocks the human vitamin D receptor | P11473 | VDR-SRC2-3 peptide fluorescence polarization, 2 h | Potency, µM, without a hit: max response, negative = inhibition, actives largely listed as inhibitors | actives 0.93% (n = 400,000) | AID 504847
# Target sequence (P11473 whole entry, looked up): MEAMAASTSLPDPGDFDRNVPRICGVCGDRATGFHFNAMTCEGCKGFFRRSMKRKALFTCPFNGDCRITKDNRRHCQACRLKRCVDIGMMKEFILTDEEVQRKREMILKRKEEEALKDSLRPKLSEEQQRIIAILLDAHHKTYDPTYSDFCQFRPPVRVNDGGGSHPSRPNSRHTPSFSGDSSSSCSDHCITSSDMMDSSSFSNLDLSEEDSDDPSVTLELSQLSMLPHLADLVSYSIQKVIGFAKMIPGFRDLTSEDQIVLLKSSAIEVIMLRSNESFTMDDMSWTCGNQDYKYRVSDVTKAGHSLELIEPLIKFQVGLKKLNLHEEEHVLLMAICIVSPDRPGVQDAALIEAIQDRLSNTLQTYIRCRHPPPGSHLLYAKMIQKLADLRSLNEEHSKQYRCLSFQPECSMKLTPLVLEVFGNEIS
#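 Fluorescence polarization assay of small-molecule disruption of VDR binding to coregulator peptide SRC2-3. Compounds and controls pin-transferred, then read after 2 h incubation at ambient room temperature.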
# * marks the source's active call; other numbers are inactive results; u = inconclusive; x = no result shown; [ ] = another dose, or the depositor's remark. Calls follow the shape of the dose curve; as a rule, active = well fitted curve in the direction sought with a large enough effect; inconclusive = small, poorly fitted or top-dose-only effect, or another doubt; inactive = no such curve, though single readings can be large; an effect the other way counts as inactive or inconclusive. Unless noted, % is scaled to controls: 0 for no effect and ±100 for the full control effect; potency is read from the fitted curve at half-maximal effect.
SMILES,Tau ThT inhib,Sfp inh,Tau fluor cs,PLK1 PBD block,Tau FP inhib,VDR inhibitor
FC(F)(F)c1ccc(-c2nc(=S)[nH][nH]2)cc1,x,56µM*,6%,-25%,-1%,u
O=C(O)c1ccc(Oc2nc3ccccc3s2)cc1,x,x,x,-3%,x,-2%
CCCOC(=O)c1ccc(Oc2c(-c3ccc(OC)cc3O)n[nH]c2C)cc1,-6%,11%,10µM*[quencher],2%,u,4%
O=C(c1cc(C2CC2)nn1-c1ccccc1)N1CCN(S(=O)(=O)c2c(F)cccc2F)CC1,x,x,x,6%,x,-18%
O=c1cc(-c2ccccc2Cl)oc2cc(O)cc(O)c12,4%,-10%,-5%,-9%,-1%,-1%
CC/C(C)=N\N=C\c1c(O)n(CC)c2cc(C3=NNC(=O)CC3)ccc12,16µM*,-2%,-23%,2%,-9%,-11%
COc1ccc2c(c1)Sc1ccccc1N2,10µM*,-4%,10µM*[quencher],-19%,-11%,5%
COc1cc2ccccc2cc1C(=O)Nc1ccc2oc(-c3ccc(Cl)cc3)nc2c1,u,x,2%,x,12%,-6%
Cc1ccc(NC(=O)C2CCCN(S(=O)(=O)c3cccs3)C2)c(C)c1 (stereo not given),-14%,x,-12%,x,-2%,14%
COc1ccc(/C=N/NC(=O)CCSc2nc3ccccc3s2)cc1,-7%,5%,u,30µM*,-12%,-25%
O=C1/C(=C/c2ccncc2)SC(=S)N1Cc1ccccc1,u,u,-24%,u,-1%,71µM*
CC(=O)Nc1ccc(N=Cc2nc(-c3ccc(C)cc3)oc2O)cc1,4.5µM*,6%,u,-13%,1%,-8%
CCNc1sc(C(=O)c2cccs2)c(N)c1C#N,28µM*,45µM*,u,-17%,u,u
N#C/C(=C/c1ccc(-c2cccc([N+](=O)[O-])c2)o1)C(=O)Nc1nc(-c2cccs2)cs1,x,x,x,-18%,x,30%
CCc1ccc(NC(=O)N2CCN(Cc3nc4ccc(C)cc4o3)CC2)cc1,-11%,x,-2%,x,11%,0%
O=c1oc(Cc2ccccc2)nc2ccccc12,x,15%,x,-11%,x,3%
Cc1ccc(Nc2ccc(NCc3ccccc3)nn2)cc1C,u,-12%,u,-7%,u,-9%
O=C(N/N=C/c1ccc(-c2ccccc2Cl)o1)c1ccccc1,u,12%,u,-13%,-8%,-18%
CCOC(=O)C1=CC[C@@H](c2cc(OC)c(OC)c(OC)c2)N(S(=O)(=O)c2ccc(C)cc2)[C@H]1C(=O)OCC,x,x,x,-3%,x,-27%
CC1=C(c2ccc(C(C)C)cc2)S(=O)(=O)NC1=NCCCN1CCN(c2ccccc2F)CC1,-2%,x,1%,x,-5%,14%
c1ccc(C(c2ccccc2)N2CC3(CCNCC3)C2)cc1,x,-18%,x,x,x,u
O=C1S/C(=C\C=C\c2ccco2)C(=O)N1c1ccccc1,14µM*,u,u,-25%,u,1%
CC(=O)c1cccc(Nc2nc(-c3cccc([N+](=O)[O-])c3)cs2)c1,4µM*,-20%,7.1µM*[quencher],-3%,4%,-10%
COc1ccc(NC(=O)C2CCN(S(=O)(=O)c3ccc4c(c3)CCCC(=O)N4)CC2)c(OC)c1,-6%,x,-16%,x,-4%,6%
O=C(NCC(c1cccnc1)N1CCc2ccccc2C1)C(=O)Nc1cccc(Cl)c1 (stereo not given),u,x,-12%,x,-4%,7%
SMILES,Tau ThT inhib,Sfp inh,Tau fluor cs,PLK1 PBD block,Tau FP inhib,VDR inhibitor
Cc1ccc(CSc2ccc(-c3ccco3)nn2)cc1,u,28µM*,-14%,-10%,-4%,-4%
CN(C)c1ccc(-c2nc3ccccn3c2/N=C/c2ccc(Br)cc2)cc1,14µM*,-30%,u,0%,u,-22%
CC(O)(c1ccc(F)c(F)c1)c1nc(-c2ccoc2)cs1 (stereo not given),x,x,x,-14%,x,x
CCOC(=O)c1ccc(NC(=O)C(=O)NCc2ccc(/C=C(/C#N)C(=O)NCCOC)o2)cc1,u,4%,-10%,5%,-2%,-18%
COC(=O)[C@@]1(Cc2ccccc2-c2ccco2)C=C[C@H](C)[C@@H](c2ccccc2)N1C(=O)C(F)(F)F,-13%,u,-7%,x,-5%,45µM*
Cc1cn(CC(=O)NCC2CCCO2)c(=O)[nH]c1=O (stereo not given),x,x,x,u,x,-18%
CCN1CCN(C(c2cccc(Cl)c2)c2c(O)cc(C)n(CCOC)c2=O)CC1 (stereo not given),u,x,-2%,x,-16%,-15%
O=C(Nc1c(F)cccc1F)c1cnc(N2CCN(c3ccccn3)CC2)c2ccccc12,u,9%,-28%,2%,-7%,5%
Cc1cc(C)nc(SCc2ccc(Cl)cc2)n1,x,-2%,x,-11%,x,8%
Cc1nnc(NC(=O)CSc2ccc(-c3cccnc3)nn2)s1,-5%,40µM*,13%,-14%,9%,-8%
CC(=O)N1c2ccc(S(=O)(=O)N3CCC(C(=O)NCc4ccc(Cl)cc4)CC3)cc2CC1C (stereo not given),x,1%,x,7.5µM*,x,25µM*
CC(Oc1ccccc1)C(=O)N1CCN(c2ncccn2)CC1 (stereo not given),x,x,x,-8%,x,-12%
O=C(CNC(=O)c1ccccc1)Oc1cccc(Cl)c1,x,x,x,7.5µM*,x,13%
CN(C)C1CCCCC=CC(=O)NC1 (stereo not given),x,x,x,0%,x,x
CCCOc1ccc(/C=c2\sc3nc(-c4ccco4)nn3c2=O)cc1OCC,-20%,-19%,-10%,0%,0%,-13%
CCOc1cc(CNc2ccc3c(c2)CCC3)ccc1O,-22%,14%,-9%,u,12%,-10%
CN(C)CCNC(=O)/C(=C/c1ccc(-c2ccc(Cl)cc2Cl)o1)NC(=O)c1ccccc1,u,40µM*,-9%,-8%,-11%,-3%
O=C(CC1SC(=Nc2ccccc2)N(CCc2ccccn2)C1=O)Nc1ccc(F)cc1 (stereo not given),3%,5%,-16%,-4%,-2%,-2%
O=C(O)c1ccccc1-c1c2ccc(=O)cc-2oc2cc(O)ccc12,u,1%,-2%,x,1%,2%
